Results: the supplement of paper PMC10849652
Targets with a hit are over-represented here; the source holds about 8,800 in all. About 0.5% of all pairs of compound and target were hits.

Tests used:
Experiment in all cases: log2 fold change, soluble protein after heating vs DMSO (PISA); higher = thermal stabilisation; K562 lysate, 10 uM; active = over 0.2 and 3.5 SD of the protein, either way, in both replicates (recomputed)
alvocidib = compound: CN1CC[C@H](c2c(O)cc(O)c3c(=O)cc(-c4ccccc4Cl)oc23)[C@H](O)C1 [alvocidib]
Method in brief: (§1)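 Values give the log-two fold change in thermal stability against solvent controls, from duplicates. Crude K562 extract at 1 mg/mL protein, made by dounce homogenisation in PBS pH 7.4 with 1 mM MgCl2, was treated with 10 μM compound for 30 min. After 3 min heating across 48°C-58°C, aliquots were pooled, adjusted to 0.5% NP-40 at 4°C and centrifuged at 21,000xg for 90 min. The supernatant was measured by TMTpro 16plex LC-MS/MS with channel sums equalised.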

Tubastatin A = compound: CN1CCc2c(c3ccccc3n2Cc2ccc(C(=O)NO)cc2)C1 [Tubastatin A]
Method in brief: as §1

[1] = compound: CNC(=O)C1=CC=CC=C1NC2=NC(=NC=C2Cl)NC3=C(C=C(C=C3)N4CCOCC4)OC
Method in brief: as §1

defactinib = compound: CNC(=O)c1ccc(Nc2ncc(C(F)(F)F)c(NCc3nccnc3N(C)S(C)(=O)=O)n2)cc1 [defactinib]
Method in brief: as §1

[2] = compound: CNc1nc(-c2ccc3c(N)n[nH]c3c2)cc(N2C[C@@H](C(=O)NC3CCCCC3)CC[C@H]2C)n1
Method in brief: as §1

encorafenib = compound: COC(=O)N[C@@H](C)CNc1nccc(-c2cn(C(C)C)nc2-c2cc(Cl)cc(NS(C)(=O)=O)c2F)n1 [encorafenib]
Method in brief: as §1

[3] = compound: COC(=O)[C@H](CCSC)NC(=O)C1=C(C=C(C=C1)NC[C@H](CS)N)C2=CC=CC=C2
Method in brief: as §1

alisertib = compound: COc1cc(Nc2ncc3c(n2)-c2ccc(Cl)cc2C(c2c(F)cccc2OC)=NC3)ccc1C(=O)O [alisertib]
Method in brief: as §1

[4] = compound: COc1cc2nc(-c3cc(F)ccc3O)nc(N[C@@H]3CNC[C@H]3C(C)(C)O)c2cc1OC
Method in brief: as §1

gefitinib = compound: COc1cc2ncnc(Nc3ccc(F)c(Cl)c3)c2cc1OCCCN1CCOCC1 [gefitinib]
Method in brief: as §1

Measured: log2 fold change

GSTM4 (UniProt Q03013)
Chain of UniProt Q03013 (Q03013 whole entry, looked up): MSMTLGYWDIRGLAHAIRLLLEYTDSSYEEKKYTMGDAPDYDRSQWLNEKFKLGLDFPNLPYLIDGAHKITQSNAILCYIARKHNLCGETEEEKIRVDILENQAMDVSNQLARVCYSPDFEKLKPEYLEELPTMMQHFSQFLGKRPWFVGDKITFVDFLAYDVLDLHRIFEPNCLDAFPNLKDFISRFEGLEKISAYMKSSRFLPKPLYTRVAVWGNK
inactive: alvocidib 0.006 | Tubastatin A -0.012 | [1] 0.029 | defactinib 0.006 | [2] 0.077 | encorafenib -0.117 | [3] 0.095 | alisertib 0.03 | [4] 0.002 | gefitinib 0.075

GTF2I (UniProt P78347)
inactive: alvocidib 0.05 | Tubastatin A -0.096 | [1] 0.012 | defactinib 0.018 | [2] -0.035 | encorafenib 0.015 | [3] 0.14 | alisertib 0.011 | [4] 0.004 | gefitinib -0.01

IFITM3 (UniProt Q01628)
inactive: alvocidib -0.001 | Tubastatin A -0.329 | [1] 0.01 | defactinib 0.118 | [2] 0.042 | encorafenib 0.043 | [3] -0.142 | alisertib 0.109 | [4] -0.137 | gefitinib 0.291

HNRNPM (UniProt P52272)
Chain of UniProt P52272 (P52272 whole entry, looked up): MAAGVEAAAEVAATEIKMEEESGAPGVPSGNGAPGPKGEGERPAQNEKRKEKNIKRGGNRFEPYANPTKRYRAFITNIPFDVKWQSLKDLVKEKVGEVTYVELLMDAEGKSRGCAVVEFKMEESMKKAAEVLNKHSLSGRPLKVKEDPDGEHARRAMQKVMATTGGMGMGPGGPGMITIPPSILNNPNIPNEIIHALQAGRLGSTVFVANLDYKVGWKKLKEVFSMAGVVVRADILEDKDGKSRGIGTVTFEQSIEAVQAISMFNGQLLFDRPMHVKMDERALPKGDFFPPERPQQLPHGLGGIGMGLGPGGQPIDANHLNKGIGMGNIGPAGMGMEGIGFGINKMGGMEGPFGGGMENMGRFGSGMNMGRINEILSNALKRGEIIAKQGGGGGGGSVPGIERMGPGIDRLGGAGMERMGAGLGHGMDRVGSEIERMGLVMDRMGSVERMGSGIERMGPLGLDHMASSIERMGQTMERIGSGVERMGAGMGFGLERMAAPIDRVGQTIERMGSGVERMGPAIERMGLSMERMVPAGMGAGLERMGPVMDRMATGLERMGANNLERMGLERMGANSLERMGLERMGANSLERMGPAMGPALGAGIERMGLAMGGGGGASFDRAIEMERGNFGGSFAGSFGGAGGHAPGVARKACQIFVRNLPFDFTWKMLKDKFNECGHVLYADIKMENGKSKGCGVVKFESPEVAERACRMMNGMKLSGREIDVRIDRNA
inactive: alvocidib -0.01 | Tubastatin A -0.096 | [1] 0.022 | defactinib 0.045 | [2] -0.067 | encorafenib 0.166 | [3] -0.035 | alisertib 0.069 | [4] 0.037 | gefitinib 0.012

HS1BP3 (UniProt Q53T59)
Chain of UniProt Q53T59 (Q53T59 whole entry, looked up): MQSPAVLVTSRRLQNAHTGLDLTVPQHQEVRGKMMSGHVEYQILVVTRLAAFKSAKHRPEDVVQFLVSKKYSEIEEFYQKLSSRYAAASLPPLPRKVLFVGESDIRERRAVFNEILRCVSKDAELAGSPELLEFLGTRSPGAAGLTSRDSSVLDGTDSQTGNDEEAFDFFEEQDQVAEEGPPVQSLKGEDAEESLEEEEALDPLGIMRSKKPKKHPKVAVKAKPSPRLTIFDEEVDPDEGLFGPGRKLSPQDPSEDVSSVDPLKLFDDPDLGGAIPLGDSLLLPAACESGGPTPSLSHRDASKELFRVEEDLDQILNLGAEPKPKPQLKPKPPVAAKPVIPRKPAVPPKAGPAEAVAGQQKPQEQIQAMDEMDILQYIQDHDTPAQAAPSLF
inactive: alvocidib -0.054 | Tubastatin A 0.034 | [1] -0.015 | defactinib -0.016 | [2] -0.052 | encorafenib 0.009 | [3] -0.088 | alisertib -0.021 | [4] 0.021 | gefitinib -0.031

GMDS (UniProt O60547)
inactive: alvocidib 0.036 | Tubastatin A -0.057 | [1] -0.017 | defactinib 0.042 | [2] 0.003 | encorafenib -0.059 | [3] 0.123 | alisertib 0.016 | [4] 0.023 | gefitinib -0.012

HEATR3 (UniProt Q7Z4Q2)
inactive: alvocidib 0.007 | Tubastatin A -0.129 | [1] 0.02 | defactinib 0.012 | [2] 0 | encorafenib 0.014 | [3] 0.116 | alisertib 0.018 | [4] -0.046 | gefitinib 0.003

GMIP (UniProt Q9P107)
inactive: alvocidib -0.078 | Tubastatin A -0.139 | [1] 0.088 | defactinib 0.033 | [2] -0.01 | encorafenib 0.061 | [3] 0.031 | alisertib -0.014 | [4] -0.078 | gefitinib 0.11

IARS (UniProt P41252)
inactive: alvocidib 0.006 | Tubastatin A -0.134 | [1] 0.01 | defactinib 0.02 | [2] -0.03 | encorafenib 0 | [3] 0.134 | alisertib 0.02 | [4] 0.008 | gefitinib -0.021

HAUS6 (UniProt Q7Z4H7)
inactive: alvocidib -0.043 | Tubastatin A -0.084 | [1] 0.008 | defactinib 0.031 | [2] -0.004 | encorafenib 0.031 | [3] -0.025 | alisertib 0.03 | [4] 0.019 | gefitinib 0.017

HSD17B10 (UniProt Q99714)
Chain of UniProt Q99714 (Q99714 whole entry, looked up): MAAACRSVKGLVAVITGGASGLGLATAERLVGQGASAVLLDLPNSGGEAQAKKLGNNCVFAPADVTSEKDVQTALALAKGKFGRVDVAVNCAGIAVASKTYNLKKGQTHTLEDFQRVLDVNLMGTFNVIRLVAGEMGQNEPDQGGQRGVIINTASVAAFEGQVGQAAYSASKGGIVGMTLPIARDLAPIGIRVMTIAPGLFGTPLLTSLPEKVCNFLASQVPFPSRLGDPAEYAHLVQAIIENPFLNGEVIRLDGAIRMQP
inactive: alvocidib -0.02 | Tubastatin A -0.077 | [1] 0.004 | defactinib -0.029 | [2] 0.05 | encorafenib -0.035 | [3] 0.141 | alisertib 0.013 | [4] -0.009 | gefitinib -0.021

HSD17B12 (UniProt Q53GQ0)
Chain of UniProt Q53GQ0 (Q53GQ0 whole entry, looked up): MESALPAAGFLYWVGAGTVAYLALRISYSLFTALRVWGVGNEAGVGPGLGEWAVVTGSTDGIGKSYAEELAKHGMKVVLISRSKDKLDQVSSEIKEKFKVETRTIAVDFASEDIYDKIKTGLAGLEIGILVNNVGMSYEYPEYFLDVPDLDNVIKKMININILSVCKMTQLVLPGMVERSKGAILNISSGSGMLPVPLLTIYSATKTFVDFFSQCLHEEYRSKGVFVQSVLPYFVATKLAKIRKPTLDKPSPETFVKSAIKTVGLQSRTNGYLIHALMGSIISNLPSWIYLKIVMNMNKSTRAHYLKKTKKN
inactive: alvocidib 0.012 | Tubastatin A -0.089 | [1] -0.11 | defactinib -0.021 | [2] -0.046 | encorafenib -0.016 | [3] 0.035 | alisertib 0.022 | [4] 0.009 | gefitinib -0.131

GNB1 (UniProt P62873)
Chain of UniProt P62873 (P62873 whole entry, looked up): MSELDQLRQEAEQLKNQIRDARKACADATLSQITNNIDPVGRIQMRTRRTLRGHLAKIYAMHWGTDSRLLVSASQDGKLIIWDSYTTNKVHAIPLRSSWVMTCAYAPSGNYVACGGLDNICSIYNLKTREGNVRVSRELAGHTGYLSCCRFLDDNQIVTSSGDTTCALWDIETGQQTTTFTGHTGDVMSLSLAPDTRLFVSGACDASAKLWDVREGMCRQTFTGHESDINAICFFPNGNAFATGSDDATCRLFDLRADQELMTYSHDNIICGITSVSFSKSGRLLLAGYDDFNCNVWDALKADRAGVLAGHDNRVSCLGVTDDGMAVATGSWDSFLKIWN
inactive: alvocidib -0.095 | Tubastatin A 0.029 | [1] -0.023 | defactinib -0.028 | [2] -0.011 | encorafenib 0.007 | [3] 0.003 | alisertib -0.023 | [4] -0.011 | gefitinib -0.128

H2AFY (UniProt O75367)
inactive: alvocidib -0.034 | Tubastatin A 0.079 | [1] -0.026 | defactinib 0.106 | encorafenib 0.094 | [3] 0.014 | alisertib 0.001 | [4] 0 | gefitinib 0
active: [2] 0.329

KDM5C (UniProt P41229)
Chain of UniProt P41229 (P41229 whole entry, looked up): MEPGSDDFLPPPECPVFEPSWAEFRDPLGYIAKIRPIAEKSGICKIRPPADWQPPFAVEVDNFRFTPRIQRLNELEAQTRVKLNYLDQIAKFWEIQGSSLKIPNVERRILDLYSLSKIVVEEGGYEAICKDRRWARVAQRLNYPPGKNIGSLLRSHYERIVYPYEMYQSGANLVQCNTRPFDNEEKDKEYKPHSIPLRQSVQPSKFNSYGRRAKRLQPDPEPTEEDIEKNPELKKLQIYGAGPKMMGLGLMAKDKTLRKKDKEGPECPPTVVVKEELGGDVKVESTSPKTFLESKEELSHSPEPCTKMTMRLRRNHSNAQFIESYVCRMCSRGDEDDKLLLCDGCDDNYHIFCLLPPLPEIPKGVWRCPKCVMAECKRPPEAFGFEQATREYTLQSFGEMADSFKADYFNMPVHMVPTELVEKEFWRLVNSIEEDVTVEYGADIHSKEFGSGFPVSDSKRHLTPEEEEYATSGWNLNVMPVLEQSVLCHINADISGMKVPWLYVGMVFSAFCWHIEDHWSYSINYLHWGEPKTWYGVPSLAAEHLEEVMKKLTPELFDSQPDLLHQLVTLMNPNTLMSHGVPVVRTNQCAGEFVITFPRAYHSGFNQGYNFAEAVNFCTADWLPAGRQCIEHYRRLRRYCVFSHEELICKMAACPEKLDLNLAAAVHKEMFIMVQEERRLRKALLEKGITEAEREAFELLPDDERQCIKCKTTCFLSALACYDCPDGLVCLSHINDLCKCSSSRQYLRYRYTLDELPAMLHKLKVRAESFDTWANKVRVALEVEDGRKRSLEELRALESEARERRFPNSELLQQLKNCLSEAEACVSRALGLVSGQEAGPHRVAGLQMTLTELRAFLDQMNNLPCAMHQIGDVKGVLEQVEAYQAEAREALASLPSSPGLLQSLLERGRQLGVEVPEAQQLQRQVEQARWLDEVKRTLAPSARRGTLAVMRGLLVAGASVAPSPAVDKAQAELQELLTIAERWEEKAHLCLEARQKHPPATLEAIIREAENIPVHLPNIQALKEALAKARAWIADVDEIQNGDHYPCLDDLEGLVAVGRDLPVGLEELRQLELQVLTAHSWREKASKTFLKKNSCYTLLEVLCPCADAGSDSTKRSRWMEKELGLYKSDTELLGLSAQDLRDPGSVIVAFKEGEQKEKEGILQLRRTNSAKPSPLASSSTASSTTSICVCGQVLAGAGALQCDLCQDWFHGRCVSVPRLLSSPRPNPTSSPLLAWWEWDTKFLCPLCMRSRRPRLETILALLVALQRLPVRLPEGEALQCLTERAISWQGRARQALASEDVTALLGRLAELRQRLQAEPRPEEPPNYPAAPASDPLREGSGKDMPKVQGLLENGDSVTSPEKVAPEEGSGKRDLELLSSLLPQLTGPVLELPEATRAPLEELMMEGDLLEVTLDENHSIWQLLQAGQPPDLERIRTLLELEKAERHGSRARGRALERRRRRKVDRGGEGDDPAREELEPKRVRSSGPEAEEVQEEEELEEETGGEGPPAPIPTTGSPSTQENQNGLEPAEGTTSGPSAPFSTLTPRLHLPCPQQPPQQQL
inactive: alvocidib -0.02 | Tubastatin A -0.115 | [1] 0.059 | defactinib -0.009 | [2] 0.04 | encorafenib -0.018 | [3] 0.176 | alisertib -0.01 | [4] 0.09 | gefitinib -0.013

GOLGA6B (UniProt A6NDN3)
inactive: alvocidib -0.019 | Tubastatin A -0.054 | [1] -0.002 | defactinib 0.018 | [2] -0.086 | encorafenib -0.048 | [3] -0.053 | alisertib -0.074 | [4] 0.043 | gefitinib 0.065

INPP4A (UniProt Q96PE3)
inactive: alvocidib -0.032 | Tubastatin A -0.051 | [1] 0.033 | defactinib 0.046 | [2] 0.009 | encorafenib 0.01 | [3] -0.019 | alisertib -0.026 | [4] 0.01 | gefitinib -0.033

ILKAP (UniProt Q9H0C8)
Chain of UniProt Q9H0C8 (Q9H0C8 whole entry, looked up): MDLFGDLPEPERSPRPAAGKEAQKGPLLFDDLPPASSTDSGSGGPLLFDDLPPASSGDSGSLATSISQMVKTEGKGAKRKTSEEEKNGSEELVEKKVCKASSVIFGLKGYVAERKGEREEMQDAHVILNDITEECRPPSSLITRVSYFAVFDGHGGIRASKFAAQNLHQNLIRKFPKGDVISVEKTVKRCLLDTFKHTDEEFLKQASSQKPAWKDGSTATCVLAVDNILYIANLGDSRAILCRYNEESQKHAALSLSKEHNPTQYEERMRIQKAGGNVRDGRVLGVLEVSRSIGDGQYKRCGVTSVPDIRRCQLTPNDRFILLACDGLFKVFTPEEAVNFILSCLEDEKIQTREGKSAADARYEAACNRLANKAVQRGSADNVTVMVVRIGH
inactive: alvocidib 0.056 | Tubastatin A -0.067 | [1] 0 | defactinib 0.03 | [2] -0.028 | encorafenib -0.002 | [3] 0.017 | alisertib 0.067 | [4] -0.006 | gefitinib 0.005

HMGA1 (UniProt P17096)
inactive: alvocidib -0.108 | Tubastatin A 0.066 | [1] -0.001 | defactinib -0.007 | [2] 0.023 | encorafenib -0.005 | [3] -0.018 | alisertib 0.046 | [4] 0.011 | gefitinib -0.027

H4C1 (UniProt P62805)
inactive: alvocidib -0.101 | [1] -0.023 | defactinib -0.02 | encorafenib 0.038 | [3] 0.051 | alisertib 0.018 | [4] 0.012 | gefitinib -0.008
active: Tubastatin A 0.373 | [2] 0.569

HDGFL2 isoform 2 (UniProt Q7Z4V5)
inactive: alvocidib -0.155 | Tubastatin A 0.011 | [1] 0.013 | defactinib -0.008 | [2] 0.016 | encorafenib -0.004 | [3] -0.065 | alisertib -0.029 | [4] 0 | gefitinib 0.03

HDAC1 (UniProt Q13547)
Chain of UniProt Q13547 (Q13547 whole entry, looked up): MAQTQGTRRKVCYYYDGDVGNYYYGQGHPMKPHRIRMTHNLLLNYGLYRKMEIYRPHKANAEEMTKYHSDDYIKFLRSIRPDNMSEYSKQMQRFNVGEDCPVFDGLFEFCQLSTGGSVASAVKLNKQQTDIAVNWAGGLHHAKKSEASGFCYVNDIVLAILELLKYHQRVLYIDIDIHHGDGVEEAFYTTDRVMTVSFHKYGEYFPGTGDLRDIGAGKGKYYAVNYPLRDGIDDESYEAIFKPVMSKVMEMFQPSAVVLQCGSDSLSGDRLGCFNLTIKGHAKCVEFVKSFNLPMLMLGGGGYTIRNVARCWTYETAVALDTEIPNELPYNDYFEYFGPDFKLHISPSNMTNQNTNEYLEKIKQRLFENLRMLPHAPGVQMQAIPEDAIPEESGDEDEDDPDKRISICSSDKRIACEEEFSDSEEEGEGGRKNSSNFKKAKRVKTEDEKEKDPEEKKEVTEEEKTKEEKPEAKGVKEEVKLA
inactive: alvocidib 0.003 | Tubastatin A -0.027 | [1] -0.015 | defactinib 0.014 | [2] -0.012 | encorafenib 0.006 | [3] 0.04 | alisertib 0.017 | [4] -0.031 | gefitinib 0.004

GSTCD (UniProt Q8NEC7)
inactive: alvocidib 0.03 | Tubastatin A -0.13 | [1] 0.055 | defactinib -0.002 | [2] -0.013 | encorafenib 0.052 | [3] 0.138 | alisertib -0.068 | [4] 0.002 | gefitinib 0

HNRNPL, A0A3B3ITJ4
inactive: [4] 0.032

KATNBL1 (UniProt Q9H079)
inactive: alvocidib -0.106 | [1] -0.033 | defactinib -0.014 | [2] 0.037 | encorafenib -0.137 | [3] -0.188 | alisertib -0.161 | [4] 0.025 | gefitinib -0.254

IGFBP4 (UniProt P22692)
Chain of UniProt P22692 (P22692 whole entry, looked up): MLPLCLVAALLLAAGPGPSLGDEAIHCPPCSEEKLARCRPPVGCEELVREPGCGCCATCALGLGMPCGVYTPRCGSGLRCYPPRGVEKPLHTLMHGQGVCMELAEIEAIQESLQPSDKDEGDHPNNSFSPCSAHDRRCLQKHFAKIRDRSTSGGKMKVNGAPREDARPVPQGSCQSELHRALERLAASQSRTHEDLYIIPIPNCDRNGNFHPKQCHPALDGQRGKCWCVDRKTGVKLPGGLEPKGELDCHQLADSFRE
active: [4] 0.454
inactive: alvocidib -0.149 | Tubastatin A -0.083 | [1] 0.045 | [2] -0.084 | alisertib -0.005 | gefitinib 0.005

IGF2BP2 isoform 6 (UniProt Q9Y6M1)
inactive: [4] 0.289

KIAA0930 isoform 2 (UniProt Q6ICG6)
inactive: alvocidib -0.067 | Tubastatin A 0.077 | defactinib 0.03 | [2] -0.118 | encorafenib -0.089 | [3] -0.032 | alisertib 0.073 | [4] 0.013 | gefitinib -0.063

HSPA8 (UniProt E9PN89)
inactive: alvocidib -0.248 | Tubastatin A 0.066 | [1] -0.074 | [2] -0.075 | encorafenib 0.088 | [3] 0.035 | alisertib 0.11 | [4] 0.013 | gefitinib 0.076

HNRNPUL1 (UniProt M0R247)
inactive: alvocidib -0.042 | [1] -0.03
